What all share (assay): DAPPL (digital affinity profiling via proximity ligation, sequencing); 10 mM Tris-HCl pH 7.5, 50 mM NaCl, 1 mM DTT, 4% glycerol, room temperature, 30 min; GST-TFs on glutathione beads, 16-mer random dsDNA library, 0.1% formaldehyde crosslink after washing; high values mean tight binding
Test [1] concerns the target T1, FEV (Homo sapiens, UniProt Q99581 1-238).
T1 sequence: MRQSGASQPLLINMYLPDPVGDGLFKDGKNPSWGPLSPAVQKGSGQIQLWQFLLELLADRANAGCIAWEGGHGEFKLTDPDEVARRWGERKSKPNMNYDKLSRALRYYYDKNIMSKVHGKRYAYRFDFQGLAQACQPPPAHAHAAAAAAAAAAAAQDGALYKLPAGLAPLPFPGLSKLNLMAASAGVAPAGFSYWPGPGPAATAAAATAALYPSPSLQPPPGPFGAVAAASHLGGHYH
The settings on record: protein: recombinant; tags: N-terminal GST; dsDNA, one strand shown. In short, it runs like this:
(§1)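 Pools were built from human transcription factors expressed in yeast as GST fusions, captured on glutathione beads and DNA-barcoded, along with a tag-only sample. Incubation with 200 nmole of a 16-mer random double-stranded DNA library lasted 30 min at room temperature in Tris/NaCl/DTT/glycerol buffer, and was followed by washing, 0.1% formaldehyde crosslinking, proximity ligation, PCR amplification and Illumina NextSeq500 sequencing. Binding signal is the quotient of each hexamer's read frequency for a factor and its frequency for the tag-only sample.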

For test [2], the target named is ETV5 (Homo sapiens, UniProt P41161 1-510). The settings on record: protein: recombinant; tags: N-terminal GST; dsDNA, one strand shown. The method in brief:
as §1

Test [3] concerns the target HSF1 (Homo sapiens, UniProt Q00613 1-529). The settings on record: protein: recombinant; tags: N-terminal GST; chain copies: 3; dsDNA, one strand shown. In short, it runs like this: as §1
For test [4], the target named is T2, SPIC (Homo sapiens, UniProt Q8N5J4 1-248).
T2 sequence: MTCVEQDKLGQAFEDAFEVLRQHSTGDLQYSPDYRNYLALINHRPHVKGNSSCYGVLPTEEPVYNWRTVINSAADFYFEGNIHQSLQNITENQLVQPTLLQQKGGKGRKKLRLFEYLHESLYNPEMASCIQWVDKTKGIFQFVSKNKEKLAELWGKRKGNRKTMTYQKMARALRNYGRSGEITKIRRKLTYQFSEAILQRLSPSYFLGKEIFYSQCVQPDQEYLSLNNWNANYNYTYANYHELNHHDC
To be noted: protein: recombinant; tags: N-terminal GST; dsDNA, one strand shown. The method in brief: as §1

For test [5], the target named is ELF4 (Homo sapiens, UniProt Q99607 1-663). The settings on record: protein: recombinant; tags: N-terminal GST; dsDNA, one strand shown. In short, it runs like this: as §1
Test [6] concerns the target T3, ELK4 (Homo sapiens, UniProt P28324-2 1-405).
T3 sequence: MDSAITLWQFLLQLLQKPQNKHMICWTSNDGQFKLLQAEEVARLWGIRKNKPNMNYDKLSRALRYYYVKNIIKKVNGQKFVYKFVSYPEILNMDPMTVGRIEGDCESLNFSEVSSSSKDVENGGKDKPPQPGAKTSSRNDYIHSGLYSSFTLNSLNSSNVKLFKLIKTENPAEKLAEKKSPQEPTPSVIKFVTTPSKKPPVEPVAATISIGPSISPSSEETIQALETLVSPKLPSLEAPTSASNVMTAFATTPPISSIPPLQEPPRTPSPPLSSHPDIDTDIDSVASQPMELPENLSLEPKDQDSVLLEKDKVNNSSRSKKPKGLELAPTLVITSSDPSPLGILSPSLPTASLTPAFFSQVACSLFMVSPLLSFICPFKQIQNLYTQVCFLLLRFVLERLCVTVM
To be noted: protein: recombinant; tags: N-terminal GST; dsDNA, one strand shown. The method in brief:
as §1

For test [7], the target named is T4, ETV2 (Homo sapiens, UniProt O00321 1-342).
T4 sequence: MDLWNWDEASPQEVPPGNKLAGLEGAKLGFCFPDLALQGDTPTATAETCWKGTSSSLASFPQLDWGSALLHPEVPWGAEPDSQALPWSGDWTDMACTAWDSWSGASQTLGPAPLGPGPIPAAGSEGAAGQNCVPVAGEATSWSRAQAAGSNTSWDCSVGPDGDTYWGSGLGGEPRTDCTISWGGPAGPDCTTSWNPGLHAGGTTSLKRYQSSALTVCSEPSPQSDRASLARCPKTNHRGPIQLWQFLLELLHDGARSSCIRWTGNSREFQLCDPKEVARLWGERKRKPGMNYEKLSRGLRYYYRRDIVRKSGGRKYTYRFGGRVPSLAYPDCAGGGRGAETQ
The settings on record: protein: recombinant; tags: N-terminal GST; dsDNA, one strand shown. In short, it runs like this: as §1

The target of test [8] is T5, ELF3 (Homo sapiens, UniProt P78545 1-371).
T5 sequence: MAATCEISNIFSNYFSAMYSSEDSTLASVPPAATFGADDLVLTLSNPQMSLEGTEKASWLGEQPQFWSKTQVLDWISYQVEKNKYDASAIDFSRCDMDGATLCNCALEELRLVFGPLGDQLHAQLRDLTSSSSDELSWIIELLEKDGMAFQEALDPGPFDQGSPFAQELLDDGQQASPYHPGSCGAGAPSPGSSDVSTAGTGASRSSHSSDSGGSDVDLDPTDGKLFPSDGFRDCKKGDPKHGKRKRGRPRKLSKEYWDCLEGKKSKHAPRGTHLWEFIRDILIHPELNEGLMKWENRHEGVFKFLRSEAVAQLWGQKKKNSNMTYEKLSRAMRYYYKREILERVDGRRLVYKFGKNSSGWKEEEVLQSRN
The settings on record: protein: recombinant; tags: N-terminal GST; dsDNA, one strand shown. In short, it runs like this: as §1

In test [9] the target is CRX (Homo sapiens, UniProt O43186 1-299). The settings on record: protein: recombinant; tags: N-terminal GST; dsDNA, one strand shown. In short, it runs like this: as §1
The target of test [10] is ETV1 (Homo sapiens, UniProt P50549 1-477). The settings on record: protein: recombinant; tags: N-terminal GST; dsDNA, one strand shown. The method in brief: as §1
In test [11] the target is T6, ERF (Homo sapiens, UniProt P50548 1-548).
T6 sequence: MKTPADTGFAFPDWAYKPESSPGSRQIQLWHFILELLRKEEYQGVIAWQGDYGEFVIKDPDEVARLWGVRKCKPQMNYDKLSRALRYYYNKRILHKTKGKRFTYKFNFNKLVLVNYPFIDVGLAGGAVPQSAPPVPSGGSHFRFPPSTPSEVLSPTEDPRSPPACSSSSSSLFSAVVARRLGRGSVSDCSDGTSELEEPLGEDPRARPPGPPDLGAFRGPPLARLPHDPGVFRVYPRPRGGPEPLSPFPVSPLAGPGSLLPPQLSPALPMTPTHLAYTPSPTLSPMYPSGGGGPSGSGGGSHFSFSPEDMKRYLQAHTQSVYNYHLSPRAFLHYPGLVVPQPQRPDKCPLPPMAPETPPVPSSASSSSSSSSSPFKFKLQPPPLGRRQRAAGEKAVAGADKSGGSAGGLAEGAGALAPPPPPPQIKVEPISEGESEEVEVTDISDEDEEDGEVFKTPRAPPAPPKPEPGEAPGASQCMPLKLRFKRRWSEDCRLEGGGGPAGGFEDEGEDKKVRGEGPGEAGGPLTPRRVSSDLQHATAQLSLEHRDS
To be noted: protein: recombinant; tags: N-terminal GST; dsDNA, one strand shown. The method in brief: as §1

The target in test [12] is T7, ETV3L (Homo sapiens, UniProt Q6ZN32 1-361).
T7 sequence: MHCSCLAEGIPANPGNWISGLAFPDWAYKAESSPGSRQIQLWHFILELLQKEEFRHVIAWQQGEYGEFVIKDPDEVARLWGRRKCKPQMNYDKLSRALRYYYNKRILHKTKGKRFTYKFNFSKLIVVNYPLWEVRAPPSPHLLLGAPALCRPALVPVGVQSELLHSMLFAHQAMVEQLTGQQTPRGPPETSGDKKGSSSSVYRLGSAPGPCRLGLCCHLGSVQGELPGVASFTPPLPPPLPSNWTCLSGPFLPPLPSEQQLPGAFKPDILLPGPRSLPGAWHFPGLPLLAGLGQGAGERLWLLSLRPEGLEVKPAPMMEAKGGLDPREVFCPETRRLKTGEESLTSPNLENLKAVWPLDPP
To be noted: protein: recombinant; tags: N-terminal GST; dsDNA, one strand shown. In short, it runs like this: as §1

Test [13] has as its target T8, ETS2 (Homo sapiens, UniProt P15036 1-469).
T8 sequence: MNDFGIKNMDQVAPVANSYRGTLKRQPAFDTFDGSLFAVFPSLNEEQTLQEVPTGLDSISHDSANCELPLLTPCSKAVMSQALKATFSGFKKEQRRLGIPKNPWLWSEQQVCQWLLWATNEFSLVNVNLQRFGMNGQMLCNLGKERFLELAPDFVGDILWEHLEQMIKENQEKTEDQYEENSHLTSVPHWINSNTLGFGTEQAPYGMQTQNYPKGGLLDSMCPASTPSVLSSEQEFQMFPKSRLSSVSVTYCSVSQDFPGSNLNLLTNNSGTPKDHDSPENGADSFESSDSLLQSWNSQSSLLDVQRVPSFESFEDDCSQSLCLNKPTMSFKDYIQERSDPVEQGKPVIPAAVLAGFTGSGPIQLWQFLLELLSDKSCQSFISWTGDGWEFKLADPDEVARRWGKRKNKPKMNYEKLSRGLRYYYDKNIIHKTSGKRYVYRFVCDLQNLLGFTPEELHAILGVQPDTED
To be noted: protein: recombinant; tags: N-terminal GST; dsDNA, one strand shown. In short, it runs like this: as §1

The target in test [14] is T9, SPDEF (Homo sapiens, UniProt O95238 1-335).
T9 sequence: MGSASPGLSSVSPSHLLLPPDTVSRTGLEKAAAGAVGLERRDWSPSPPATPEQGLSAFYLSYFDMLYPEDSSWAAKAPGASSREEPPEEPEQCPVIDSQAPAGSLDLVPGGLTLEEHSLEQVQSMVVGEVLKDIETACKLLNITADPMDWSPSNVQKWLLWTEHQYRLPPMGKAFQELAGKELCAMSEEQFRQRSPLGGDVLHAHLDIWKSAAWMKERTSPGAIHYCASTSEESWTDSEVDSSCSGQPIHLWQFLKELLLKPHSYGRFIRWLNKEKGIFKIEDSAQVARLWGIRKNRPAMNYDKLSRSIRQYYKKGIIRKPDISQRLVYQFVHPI
The settings on record: protein: recombinant; tags: N-terminal GST; dsDNA, one strand shown. In short, it runs like this:
as §1

Test [15] deals with T10, ETV7 (Homo sapiens, UniProt Q9Y603 1-341).
T10 sequence: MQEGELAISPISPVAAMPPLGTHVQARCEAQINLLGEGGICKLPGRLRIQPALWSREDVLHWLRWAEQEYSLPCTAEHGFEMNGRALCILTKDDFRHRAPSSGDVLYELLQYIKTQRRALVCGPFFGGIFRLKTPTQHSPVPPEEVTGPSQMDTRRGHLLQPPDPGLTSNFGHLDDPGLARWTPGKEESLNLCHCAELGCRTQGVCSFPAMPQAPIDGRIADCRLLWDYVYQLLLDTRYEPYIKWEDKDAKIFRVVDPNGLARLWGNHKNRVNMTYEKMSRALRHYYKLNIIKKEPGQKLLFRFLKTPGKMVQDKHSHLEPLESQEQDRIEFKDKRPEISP
To be noted: protein: recombinant; tags: N-terminal GST; dsDNA, one strand shown. The method in brief: as §1

Test [16] addresses T11, ELF5 (Homo sapiens, UniProt Q9UKW6-2 1-255).
T11 sequence: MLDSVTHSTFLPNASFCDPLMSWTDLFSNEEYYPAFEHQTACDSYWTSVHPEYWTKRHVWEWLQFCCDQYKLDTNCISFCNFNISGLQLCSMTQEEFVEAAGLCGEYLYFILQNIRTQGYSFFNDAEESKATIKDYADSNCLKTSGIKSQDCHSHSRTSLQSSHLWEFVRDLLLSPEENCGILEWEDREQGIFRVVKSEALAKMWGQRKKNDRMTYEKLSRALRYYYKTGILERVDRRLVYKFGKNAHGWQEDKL
To be noted: protein: recombinant; tags: N-terminal GST; dsDNA, one strand shown. The method in brief: as §1

Test [17] has as its target T12, ETV3 (Homo sapiens, UniProt P41162-2 1-143).
T12 sequence: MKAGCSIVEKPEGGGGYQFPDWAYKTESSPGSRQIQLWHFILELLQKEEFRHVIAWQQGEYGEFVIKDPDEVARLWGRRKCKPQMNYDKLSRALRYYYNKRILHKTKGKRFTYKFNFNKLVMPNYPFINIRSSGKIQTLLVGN
To be noted: protein: recombinant; tags: N-terminal GST; dsDNA, one strand shown. The method in brief:
as §1

Test [18] deals with ETV6 (Homo sapiens, UniProt P41212 1-452). To be noted: protein: recombinant; tags: N-terminal GST; dsDNA, one strand shown. The method in brief: as §1
Chain of ETV6 (P41212 whole entry): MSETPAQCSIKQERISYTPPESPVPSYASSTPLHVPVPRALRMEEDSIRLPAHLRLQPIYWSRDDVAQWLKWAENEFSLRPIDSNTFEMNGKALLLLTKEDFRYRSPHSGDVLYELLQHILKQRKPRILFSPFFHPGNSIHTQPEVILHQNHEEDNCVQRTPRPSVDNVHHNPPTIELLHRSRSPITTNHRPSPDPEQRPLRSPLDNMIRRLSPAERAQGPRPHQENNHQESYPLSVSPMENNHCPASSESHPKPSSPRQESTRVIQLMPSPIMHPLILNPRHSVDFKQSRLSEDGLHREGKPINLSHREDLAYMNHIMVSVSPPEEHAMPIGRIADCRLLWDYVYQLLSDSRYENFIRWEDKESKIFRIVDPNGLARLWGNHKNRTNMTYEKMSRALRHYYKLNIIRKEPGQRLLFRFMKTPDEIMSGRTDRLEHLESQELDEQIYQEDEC

Chain of HSF1 (Q00613 whole entry): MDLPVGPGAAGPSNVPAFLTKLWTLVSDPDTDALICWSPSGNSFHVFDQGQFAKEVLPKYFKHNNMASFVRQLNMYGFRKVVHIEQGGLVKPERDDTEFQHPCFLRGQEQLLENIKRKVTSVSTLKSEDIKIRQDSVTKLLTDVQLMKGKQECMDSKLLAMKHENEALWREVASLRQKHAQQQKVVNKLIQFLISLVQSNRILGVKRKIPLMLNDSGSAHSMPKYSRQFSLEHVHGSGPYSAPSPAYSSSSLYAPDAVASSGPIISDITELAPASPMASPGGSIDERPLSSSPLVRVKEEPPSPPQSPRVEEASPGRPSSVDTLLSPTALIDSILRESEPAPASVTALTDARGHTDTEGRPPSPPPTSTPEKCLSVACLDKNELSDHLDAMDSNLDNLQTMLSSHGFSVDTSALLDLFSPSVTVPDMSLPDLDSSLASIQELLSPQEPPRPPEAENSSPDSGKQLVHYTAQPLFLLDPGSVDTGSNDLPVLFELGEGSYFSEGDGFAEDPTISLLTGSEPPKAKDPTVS
Chain of ELF4 (Q99607 whole entry): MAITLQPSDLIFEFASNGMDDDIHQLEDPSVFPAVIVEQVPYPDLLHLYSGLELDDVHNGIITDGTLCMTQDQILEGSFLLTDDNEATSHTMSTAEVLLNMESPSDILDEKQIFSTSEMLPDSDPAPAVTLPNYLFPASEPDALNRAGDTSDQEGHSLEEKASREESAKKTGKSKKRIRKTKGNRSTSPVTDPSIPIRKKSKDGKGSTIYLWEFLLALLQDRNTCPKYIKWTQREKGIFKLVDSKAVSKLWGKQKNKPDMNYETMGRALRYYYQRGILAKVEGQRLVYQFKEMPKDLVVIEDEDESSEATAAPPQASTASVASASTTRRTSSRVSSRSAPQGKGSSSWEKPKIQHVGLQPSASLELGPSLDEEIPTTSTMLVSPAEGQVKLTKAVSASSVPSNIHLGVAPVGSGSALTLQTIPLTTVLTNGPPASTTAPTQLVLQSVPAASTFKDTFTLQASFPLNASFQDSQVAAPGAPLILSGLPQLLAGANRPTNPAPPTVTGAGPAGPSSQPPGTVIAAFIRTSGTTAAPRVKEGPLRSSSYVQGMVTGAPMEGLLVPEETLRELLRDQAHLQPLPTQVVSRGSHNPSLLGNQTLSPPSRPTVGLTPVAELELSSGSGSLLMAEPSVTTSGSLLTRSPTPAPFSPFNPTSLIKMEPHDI
Chain of CRX (O43186 whole entry): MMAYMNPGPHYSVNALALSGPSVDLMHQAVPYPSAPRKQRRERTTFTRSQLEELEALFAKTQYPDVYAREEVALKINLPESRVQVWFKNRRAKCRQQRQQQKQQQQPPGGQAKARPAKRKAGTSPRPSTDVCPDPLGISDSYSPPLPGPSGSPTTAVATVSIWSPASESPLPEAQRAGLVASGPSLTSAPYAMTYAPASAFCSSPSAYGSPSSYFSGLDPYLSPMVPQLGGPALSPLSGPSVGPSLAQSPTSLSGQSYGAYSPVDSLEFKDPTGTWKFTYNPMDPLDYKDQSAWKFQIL
Chain of ETV5 (P41161 whole entry): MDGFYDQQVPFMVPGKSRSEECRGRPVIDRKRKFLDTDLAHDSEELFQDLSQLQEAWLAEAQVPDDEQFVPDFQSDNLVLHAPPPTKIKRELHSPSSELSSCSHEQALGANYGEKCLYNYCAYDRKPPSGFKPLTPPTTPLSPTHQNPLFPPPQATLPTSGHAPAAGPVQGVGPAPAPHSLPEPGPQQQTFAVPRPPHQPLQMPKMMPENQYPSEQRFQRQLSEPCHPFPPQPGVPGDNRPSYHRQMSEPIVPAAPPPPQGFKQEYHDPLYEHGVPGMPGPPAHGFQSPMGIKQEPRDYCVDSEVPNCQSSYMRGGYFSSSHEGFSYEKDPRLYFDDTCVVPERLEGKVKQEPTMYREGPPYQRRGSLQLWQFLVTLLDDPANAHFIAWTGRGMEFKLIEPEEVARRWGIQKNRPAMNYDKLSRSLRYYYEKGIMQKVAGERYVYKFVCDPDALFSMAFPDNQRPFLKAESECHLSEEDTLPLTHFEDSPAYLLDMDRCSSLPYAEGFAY
Chain of ETV1 (P50549 whole entry): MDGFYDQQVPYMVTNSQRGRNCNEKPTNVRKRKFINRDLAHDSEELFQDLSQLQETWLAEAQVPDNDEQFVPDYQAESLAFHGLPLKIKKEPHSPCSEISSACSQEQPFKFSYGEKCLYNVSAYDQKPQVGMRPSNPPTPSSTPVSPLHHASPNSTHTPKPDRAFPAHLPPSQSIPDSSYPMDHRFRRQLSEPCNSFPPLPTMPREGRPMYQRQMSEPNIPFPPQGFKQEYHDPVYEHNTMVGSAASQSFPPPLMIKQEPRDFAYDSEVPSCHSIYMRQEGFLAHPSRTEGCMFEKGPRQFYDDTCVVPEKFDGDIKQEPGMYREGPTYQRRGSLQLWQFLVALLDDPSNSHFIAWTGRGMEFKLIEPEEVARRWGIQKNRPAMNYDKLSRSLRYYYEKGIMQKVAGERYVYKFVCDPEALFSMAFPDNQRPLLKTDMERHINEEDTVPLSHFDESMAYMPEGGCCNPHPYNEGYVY

With TTCAAT, the binding signal in test [1] was 1.31 fold enrichment (6-mer frequency, TF over GST control); in test [2], 1.32 fold enrichment (6-mer frequency, TF over GST control); in test [3] it was 1.27 fold enrichment (6-mer frequency, TF over GST control); in [4], 1.43 fold enrichment (6-mer frequency, TF over GST control); in [5] it was 1.33 fold enrichment (6-mer frequency, TF over GST control); in [6] it was 1.42 fold enrichment (6-mer frequency, TF over GST control). For the same sequence, the binding signal was 1.43 fold enrichment (6-mer frequency, TF over GST control) in test [7]; 1.36 fold enrichment (6-mer frequency, TF over GST control) in test [8]; 1.38 fold enrichment (6-mer frequency, TF over GST control) in test [9]; 1.45 fold enrichment (6-mer frequency, TF over GST control) in test [10]; 1.32 fold enrichment (6-mer frequency, TF over GST control) in [11]; 1.47 fold enrichment (6-mer frequency, TF over GST control) in test [12]. The binding signal in test [13] was 1.42 fold enrichment (6-mer frequency, TF over GST control); in test [14], 1.32 fold enrichment (6-mer frequency, TF over GST control); in test [15], 1.3 fold enrichment (6-mer frequency, TF over GST control); in [16] it was 1.26 fold enrichment (6-mer frequency, TF over GST control); in [17] it was 1.37 fold enrichment (6-mer frequency, TF over GST control); in test [18], 1.35 fold enrichment (6-mer frequency, TF over GST control).

The values above are taken from paper PMC7862700, “An all-to-all approach to the identification of sequence-specific readers for epigenetic DNA modifications on cytosine”.
